# Assay results taken from PubChem BioAssay (NCATS).
# Where “and” joins values, the source holds several entries; their conditions need not be identical. Identical values can stand only once. Records with an inconclusive call do not appear. Where a call stands in place of a potency, no number is given. Calls of active or inactive are those of the source. Calls follow the shape of the dose curve; as a rule, active = well fitted curve in the direction sought with a large enough effect; inconclusive = small, poorly fitted or top-dose-only effect, or another doubt; inactive = no such curve, though single readings can be large; an effect the other way counts as inactive or inconclusive.
# Key:
# [1] = qHTS of pediatric cancer cell lines to identify multiple opportunities for drug repurposing: Primary screen for Rh41 cells (AID 1347108); also: nearly all actives have a fitted effect of over 70% in size; also: potency is read from the fitted curve at half-maximal effect
# In short: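 ATP-based luminescence (CellTiter-Glo) quantifies viability after a 48-hour exposure. Compounds are dosed across 8 or 11 final concentrations; DMSO and 2.3 µM bortezomib serve as controls.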
# [2] = qHTS of pediatric cancer cell lines to identify multiple opportunities for drug repurposing: Confirmatory screen for NB1643 cells (AID 1347109); also: nearly all actives have a fitted effect of over 45% in size; also: potency is read from the fitted curve at half-maximal effect
# In short: (§1)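 Cells (500-1,000/well) in growth media were settled 5 h at 37 degrees C, then given compounds for 48 h. Viability was read as CellTiter-Glo luminescence. Primary runs used MIPE at 11 points (0.78 nM-46 µM) and NPC at 8 points (0.59 nM-46 µM); follow-ups used 11 points.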
# [3] = qHTS of pediatric cancer cell lines to identify multiple opportunities for drug repurposing: Confirmatory screen for LAN-5 cells (AID 1347113); also: nearly all actives have a fitted effect of over 65% in size; also: potency is read from the fitted curve at half-maximal effect
# In short: as §1
# [4] = qHTS of pediatric cancer cell lines to identify multiple opportunities for drug repurposing: Confirmatory screen for SJ-GBM2 cells (AID 1347116); also: nearly all actives have a fitted effect of over 60% in size; also: potency is read from the fitted curve at half-maximal effect
# In short: (§2)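 Viability measured as metabolically active cells via CellTiter-Glo luminescence following 48 hours of compound exposure, 11-point dilutions in confirmatory testing. 500-1,000 cells/well plated 5 hours before dosing; controls were DMSO and 2.3 µM bortezomib.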
# [5] = qHTS of pediatric cancer cell lines to identify multiple opportunities for drug repurposing: Confirmatory screen for BT-37 cells (AID 1347117); also: nearly all actives have a fitted effect of over 55% in size; also: potency is read from the fitted curve at half-maximal effect
# In short: as §1
# [6] = qHTS of pediatric cancer cell lines to identify multiple opportunities for drug repurposing: Confirmatory screen for TC32 cells (AID 1347118);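 also: cells exposed to compound for 48 h before the read; nearly all actives have a fitted effect of over 65% in size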; also: potency is read from the fitted curve at half-maximal effect
# In short: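 Measured quantity: luminescence from CellTiter-Glo, reflecting metabolically active TC32 cells following 48 h of compound. Curves came straight from multi-point titrations, with 8 or 11 points in primary and 11 in confirmatory screening.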
# [7] = qHTS of pediatric cancer cell lines to identify multiple opportunities for drug repurposing: Confirmatory screen for U-2 OS cells (AID 1347122); also: nearly all actives have a fitted effect of over 65% in size; also: potency is read from the fitted curve at half-maximal effect
# In short: as §1
# [8] = qHTS of pediatric cancer cell lines to identify multiple opportunities for drug repurposing: Confirmatory screen for Rh41 cells (AID 1347123);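 also: 48 h compound exposure; nearly all actives have a fitted effect of over 60% in size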; also: potency is read from the fitted curve at half-maximal effect
# In short: as §1
# [9] = qHTS of pediatric cancer cell lines to identify multiple opportunities for drug repurposing: Confirmatory screen for Rh30 cells (AID 1347126); also: nearly all actives have a fitted effect of over 55% in size; also: potency is read from the fitted curve at half-maximal effect
# In short: as §1
# [10] = qHTS of pediatric cancer cell lines to identify multiple opportunities for drug repurposing: Confirmatory screen for A673 cells (AID 1347110);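 also: cells exposed to compound for 48 h before the viability read; nearly all actives have a fitted effect of over 65% in size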; also: potency is read from the fitted curve at half-maximal effect
# In short: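 qHTS titration format: primary MIPE 0.78 nM-46 µM (11 pts), NPC 0.59 nM-46 µM; confirmation 11 pts. 48 h, CTG luminescence.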
# [11] = qHTS of pediatric cancer cell lines to identify multiple opportunities for drug repurposing: Confirmatory screen for SK-N-MC cells (AID 1347111);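 also: potency is read from the fitted curve at half-maximal effect; cells exposed to compound for 48 h before the readout; nearly all actives have a fitted effect of over 70% in size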
# In short: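 Metabolically active cells were quantified by ATP-dependent luminescence (CellTiter-Glo, 15 min at room temperature) following 48 h treatment. Cells had been plated at 500-1,000 per well and settled for 5 h beforehand.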
# [12] = qHTS of pediatric cancer cell lines to identify multiple opportunities for drug repurposing: Confirmatory screen for DAOY cells (AID 1347114); also: nearly all actives have a fitted effect of over 65% in size; also: potency is read from the fitted curve at half-maximal effect
# In short: as §2
# [13] = qHTS of pediatric cancer cell lines to identify multiple opportunities for drug repurposing: Confirmatory screen for NB-EBc1 cells (AID 1347115);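 also: cells exposed to compound for 48 h before the viability read; nearly all actives have a fitted effect of over 45% in size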; also: potency is read from the fitted curve at half-maximal effect
# In short: as §1
# [14] = qHTS of pediatric cancer cell lines to identify multiple opportunities for drug repurposing: Confirmatory screen for MG 63 (6-TG R) cells (AID 1347119); also: nearly all actives have a fitted effect of over 55% in size; also: potency is read from the fitted curve at half-maximal effect
# In short: as §1
# [15] = qHTS of pediatric cancer cell lines to identify multiple opportunities for drug repurposing: Confirmatory screen for Rh18 cells (AID 1347125); also: nearly all actives have a fitted effect of over 55% in size; also: potency is read from the fitted curve at half-maximal effect
# In short: as §1
# [16] = qHTS of pediatric cancer cell lines to identify multiple opportunities for drug repurposing: Confirmatory screen for OHS-50 cells (AID 1347128); also: potency is read from the fitted curve at half-maximal effect
# In short: as §1
# [17] = qHTS of pediatric cancer cell lines to identify multiple opportunities for drug repurposing: Confirmatory screen for SK-N-SH cells (AID 1347129);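 also: cells exposed to compound for 48 h before viability read; nearly all actives have a fitted effect of over 60% in size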; also: potency is read from the fitted curve at half-maximal effect
# In short: as §1
# [18] = qHTS of pediatric cancer cell lines to identify multiple opportunities for drug repurposing: Confirmatory screen for BT-12 cells (AID 1347112); also: nearly all actives have a fitted effect of over 55% in size; also: potency is read from the fitted curve at half-maximal effect
# In short: as §1
# [19] = qHTS of pediatric cancer cell lines to identify multiple opportunities for drug repurposing: Confirmatory screen for control Hh wild type fibroblast cells (AID 1347121); also: nearly all actives have a fitted effect of over 70% in size; also: potency is read from the fitted curve at half-maximal effect
# In short: as §1
# [20] = target: N-terminal Xaa-Pro-Lys N-methyltransferase 1 (Homo sapiens) (UniProt Q9BV86); experiment: qHTS Assay for Inhibitors of N-terminal methyltransferase 1 (NTMT1): LOPAC validation of the NTMT1 SAHH-coupled ThioGlo3 Assay (AID 1347143); also: nearly all actives have a fitted effect of over 70% in size
# In short: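 Fluorescence read-out (excitation 340nm, emission 450nm) of SAH-derived thiol, measured via SAHH coupling and ThioGlo3, taken immediately and after a 30 min room-temperature reaction, then normalized to the background read. Enzyme: NTMT1 at 125nM; cofactor SAM 100uM in the added reagent.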
# Chain of N-terminal Xaa-Pro-Lys N-methyltransferase 1 (Homo sapiens) (Q9BV86 whole entry, looked up): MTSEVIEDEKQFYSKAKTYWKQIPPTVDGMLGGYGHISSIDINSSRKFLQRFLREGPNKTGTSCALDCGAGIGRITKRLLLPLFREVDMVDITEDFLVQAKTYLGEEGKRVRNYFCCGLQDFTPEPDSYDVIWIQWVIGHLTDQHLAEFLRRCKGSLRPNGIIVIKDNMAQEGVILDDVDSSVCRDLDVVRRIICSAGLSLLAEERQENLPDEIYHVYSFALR
structure (smiles),measurement,setting,value
O=C(O)c1ccccc1C(=O)Nc1ccc(-c2ccccc2)cc1,Potency,[1],inactive
COc1cc(Nc2ncc(F)c(Nc3ccc4c(n3)NC(=O)C(C)(C)O4)n2)cc(OC)c1OC,Potency,[1],2.35 µM (active)
COc1ccc(C2CC(c3ccccc3)=NN2c2ccc(S(N)(=O)=O)cc2)cc1 (centres undefined),Potency,[1],inactive
O=C(Nc1ccccc1-c1cn2c(CN3CCNCC3)csc2n1)c1cnc2ccccc2n1,Potency,[1],20.9 µM (active)
O=C(CCc1ccc(O)cc1)c1c(O)cc(O)cc1O[C@@H]1O[C@H](CO)[C@H](O)[C@H](O)[C@H]1O,Potency,[1],inactive
O=C(O)c1cc(-c2ccccc2)nc2ccccc12,Potency,[1],inactive
COc1ccc2c3c1OC1C[C@@H](O)C=C[C@@]31CCN(C)C2 (some centres undefined),Potency,[1],inactive
CNC(=O)c1ccc2cc(C3(O)CCn4cncc43)ccc2c1 (centres undefined),Potency,[1],inactive
O=C(O)Cc1cccc2ccccc12,Potency,[1],inactive
CC(C)(C)Cn1c(N)nc2ccc(-c3[nH]c(C(C)(C)C)nc3-c3ccc(F)cc3)nc21,Potency,[1],18.7 µM (active)
N[C@H](CSC(c1ccccc1)(c1ccccc1)c1ccccc1)C(=O)O,Potency,[1],inactive
CC1(C)CCC2=C(O1)c1ccccc1C(=O)C2=O,Potency,[1],18.7 µM (active)
same,Potency,[2],23.3 µM (active)
same,Potency,[3],9.27 µM (active)
same,Potency,[4],1.31 µM (active)
same,Potency,[5],23.3 µM (active)
same,Potency,[6],23.3 µM (active)
same,Potency,[7],23.3 µM (active)
same,Potency,[8],8.27 µM (active)
same,Potency,[9],20.8 µM (active)
CN(C)C1CCN(C(=O)c2ccc(NC(=O)Nc3nc(N4CCOCC4)nc(N4CCOCC4)n3)cc2)CC1,Potency,[1],0.0935 µM (active)
same,Potency,[2],0.928 µM (active)
same,Potency,[10],0.0737 µM (active)
same,Potency,[11],0.208 µM (active)
same,Potency,[3],0.261 µM (active)
same,Potency,[12],14.7 µM (active)
same,Potency,[13],16.5 µM (active)
same,Potency,[4],1.47 µM (active)
same,Potency,[5],0.147 µM (active)
same,Potency,[6],0.0657 µM (active)
same,Potency,[14],0.233 µM (active)
same,Potency,[7],3.69 µM (active)
same,Potency,[8],0.0827 µM (active)
same,Potency,[15],0.293 µM (active)
same,Potency,[9],inactive
same,Potency,[16],0.465 µM (active)
same,Potency,[17],3.72 µM (active)
CC1(C)S[C@H]2[C@H](NC(=O)[C@@H](N)c3ccc(O)cc3)C(=O)N2[C@@H]1C(=O)O,Potency,[1],3.72 µM (active)
same,Potency,[2],inactive
same,Potency,[10],inactive
same,Potency,[18],inactive
same,Potency,[3],inactive
same,Potency,[12],inactive
same,Potency,[13],inactive
same,Potency,[4],inactive
same,Potency,[5],inactive
same,Potency,[6],inactive
same,Potency,[14],inactive
same,Potency,[19],inactive
same,Potency,[7],inactive
same,Potency,[8],inactive
same,Potency,[15],inactive
same,Potency,[9],inactive
same,Potency,[16],inactive
same,Potency,[17],inactive
Cc1[nH]c(C=C2C(=O)Nc3ccc(S(=O)(=O)Cc4c(Cl)cccc4Cl)cc32)c(C)c1C(=O)N1CCC[C@H]1CN1CCCC1,Potency,[1],18.7 µM (active)
same,Potency,[2],11.7 µM (active)
same,Potency,[10],13.1 µM (active)
same,Potency,[11],9.27 µM (active)
same,Potency,[3],9.27 µM (active)
same,Potency,[13],inactive
same,Potency,[5],18.5 µM (active)
same,Potency,[6],11.7 µM (active)
same,Potency,[14],32.9 µM (active)
same,Potency,[19],32.9 µM (active)
same,Potency,[15],26.1 µM (active)
same,Potency,[17],23.5 µM (active)
O=C(CCCCCCC(=O)Nc1ccccc1)NO,Potency,[1],3.35 µM (active) and 5.9 µM (active)
same,Potency,[19],inactive
CCCCCCCCCCCC1=C(O)C(=O)C=C(O)C1=O,Potency,[1],4.69 µM (active)
same,Potency,[2],inactive
same,Potency,[11],16.5 µM (active)
same,Potency,[18],inactive
same,Potency,[12],inactive
same,Potency,[13],inactive
same,Potency,[4],inactive
same,Potency,[5],inactive
same,Potency,[6],10.4 µM (active)
same,Potency,[14],inactive
same,Potency,[19],inactive
same,Potency,[8],inactive
same,Potency,[15],inactive
same,Potency,[9],inactive
NC1=N[C@@]2(c3cc(NC(=O)c4ccc(F)cn4)ccc3F)COC[C@@H]2CS1,Potency,[1],18.7 µM (active)
same,Potency,[2],inactive
same,Potency,[10],inactive
same,Potency,[18],inactive
same,Potency,[3],inactive
same,Potency,[12],inactive
same,Potency,[13],inactive
same,Potency,[4],inactive
same,Potency,[5],inactive
same,Potency,[6],inactive
same,Potency,[14],inactive
same,Potency,[19],inactive
same,Potency,[7],inactive
same,Potency,[15],inactive
same,Potency,[9],inactive
same,Potency,[16],inactive
same,Potency,[17],inactive
COc1cc2nc(-c3ccc(N4CCN(C)CC4)cc3)nc(NCCN3CCOCC3)c2cc1OC,Potency,[1],0.296 µM (active)
same,Potency,[10],0.208 µM (active)
same,Potency,[18],0.233 µM (active)
same,Potency,[12],1.17 µM (active)
same,Potency,[19],inactive
same,Potency,[7],0.261 µM (active)
same,Potency,[8],0.414 µM (active)
same,Potency,[15],0.293 µM (active)
same,Potency,[16],0.117 µM (active)
same,Potency,[17],4.69 µM (active)
CCCNC(=O)NS(=O)(=O)c1ccc(Cl)cc1,Potency,[1],inactive
same,Potency,[20],inactive
O=c1[nH]cnc2c1ncn2[C@H]1CC[C@@H](CO)O1,Potency,[1],inactive
same,Potency,[2],inactive
same,Potency,[10],inactive
same,Potency,[18],inactive
same,Potency,[12],inactive
same,Potency,[13],inactive
same,Potency,[4],inactive
same,Potency,[5],inactive
same,Potency,[6],inactive
same,Potency,[14],inactive
same,Potency,[19],inactive
same,Potency,[8],inactive
same,Potency,[9],inactive
same,Potency,[16],inactive
same,Potency,[17],inactive
Cc1nnc(C(C)C)n1C1C[C@H]2CC[C@@H](C1)N2CC[C@H](NC(=O)C1CCC(F)(F)CC1)c1ccccc1 (some centres undefined),Potency,[1],inactive
same,Potency,[2],7.37 µM (active)
same,Potency,[10],inactive
same,Potency,[11],7.37 µM (active)
same,Potency,[12],inactive
same,Potency,[13],7.37 µM (active)
same,Potency,[4],10.4 µM (active)
same,Potency,[7],inactive
same,Potency,[8],inactive
same,Potency,[15],6.57 µM (active)
same,Potency,[9],9.27 µM (active)
same,Potency,[17],inactive
